# D1 agonist: Allosteric Agonists of the Human D1 Dopamine Receptor: qHTS. D(1A) dopamine receptor (Homo sapiens), P21728. HEK293 T-REx D1 cells, calcium flux, agonist mode. activation, % at 2 µM. 360,000 compounds, 1% hits. AID 504660, 2011; in the data active means activation above about 30%; further: 0% is about no effect
# Target sequence (P21728 whole entry, looked up): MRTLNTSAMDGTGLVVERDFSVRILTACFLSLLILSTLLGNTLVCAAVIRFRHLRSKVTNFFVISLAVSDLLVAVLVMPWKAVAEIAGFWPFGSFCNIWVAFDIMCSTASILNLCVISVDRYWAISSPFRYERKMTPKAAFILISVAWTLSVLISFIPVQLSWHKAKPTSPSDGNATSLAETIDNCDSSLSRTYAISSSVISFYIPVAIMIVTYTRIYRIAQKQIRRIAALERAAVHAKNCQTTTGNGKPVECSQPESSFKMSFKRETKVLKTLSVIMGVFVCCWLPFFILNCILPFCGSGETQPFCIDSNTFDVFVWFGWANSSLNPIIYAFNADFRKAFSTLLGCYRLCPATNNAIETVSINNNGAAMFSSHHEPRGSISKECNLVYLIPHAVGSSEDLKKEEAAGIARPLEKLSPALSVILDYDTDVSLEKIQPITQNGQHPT
#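 Tetracycline-induced HEK293 TREx D1 cells, force-coupled to calcium signalling, were dye-loaded with a no-wash calcium kit. Compound was pin-added after a 10 s baseline. Fluorescence was read kinetically at 1 cycle/s for 180 s, with calcium rises flagged as agonism.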
# ERG-DNA inh: qHTS for Small Molecule Inhibitors of the ERG Ets/DNA interaction; AID 624246, 2012; 370,000 compounds, 0.028% hits; Transcriptional regulator ERG (Homo sapiens), P11308; fluorescence polarization, His-ERG Ets domain / labelled DNA; Potency, µM (doses to about 76.9 µM), without a hit: at the highest dose FP activity, negative = inhibition, hits mostly inhibitors; active means well fitted inhibition curve with a large enough effect in the polarisation, with a control signal flat; the % refers to the polarisation;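 further: polarization taken with two DNA probes labelled with fluorescein and Texas red; potency means the concentration at half of the fitted maximal effect; % of control where 0% means no effect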
#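 His-tagged ERG Ets domain (1 uM in the protein solution; 300mM KCl, 50mM Tris-HCl, 1mM EDTA, 1mM DTT, pH 7.5) received compound, then a probe mix of 5 nM fluorescein-DNA and 100nM Texas-615-DNA. Fluorescence polarization was read for both dyes.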
# D1 potentiator: Potentiators of Human D1 Dopamine Receptor: qHTS. D(1A) dopamine receptor (Homo sapiens), P21728. 360,000 compounds, 0.036% hits. HEK293 TREx D1 cells, calcium flux, dopamine EC20 potentiation. potentiation, % at 10 µM; in the data active means potentiation above about 30%; further: 0% is about no effect
# D1 antag: Antagonist of Human D 1 Dopamine Receptor: qHTS; D(1A) dopamine receptor (Homo sapiens), P21728; HEK293 TREx D1 cells, calcium flux, dopamine EC80; active compounds read low; activity change, negative = inhibition, % at 10 µM; 360,000 compounds, 3.2% hits; in the data active means activity change below about -30%; further: on the % scale 0 is the no-effect control and ±100 the full control effect
#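 HEK293 T-REx cells expressing inducible, force-coupled D1 receptor; no-wash Ca dye, 30–90 min RT. Cmpd → 180 s read at 1 Hz → EC80 DA → 180 s read.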
# D3 ag: qHTS of D3 Dopamine Receptor Agonist: qHTS; D(3) dopamine receptor (Homo sapiens), P35462; D3R DiscoveRx beta-arrestin cells, luminescence, 90 min; max activation, %; 410,000 compounds, 0.58% hits; in the data active means max activation above about 30%; further: 0% is about no effect
#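 Agonist-mode cell screen: cells plated at 1500/well and incubated overnight at 37 °C, then exposed to library compounds for 90 min at 37 °C. Detection reagent was added for 30–60 min at room temperature, and luminescence was read.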
# DRD3 antagonist: qHTS of D3 Dopamine Receptor Antagonist: qHTS; D(3) dopamine receptor (Homo sapiens), P35462; D3R cells, DiscoveRx beta-arrestin luminescence, antagonist mode; active compounds read low; max response, negative = inhibition, %; 360,000 compounds, 2.5% hits; in the data active means max response below about -50%; further: on the % scale 0 is the no-effect control and ±100 the full control effect
#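 Cells expressing the human receptor were seeded at 1500 cells/well, incubated overnight at 37 degrees C in 5% CO2, then exposed to library compounds with dopamine controls for 90 minutes at 37 degrees C before luminescent detection.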
# Numbers without * were called inactive; ? = inconclusive; / = not tested or not shown. This is a sample that favours compounds with a hit; in the whole collection about 6.1% have one here.
SMILES,D1 agonist,ERG-DNA inh,D1 potentiator,D1 antag,D3 ag,DRD3 antagonist
COc1ccccc1NC(=O)NNC(=O)c1ccc2ccccc2c1O,6,12%,1,-36*,2,13
COCCNC(=O)C1CCCN(C(=O)Cc2ccc(F)cc2)CC1 (stereo unspecified),/,/,/,/,10,28
CN1CCN(C(c2ccccc2)c2ccc(Cl)cc2)CC1 (stereo unspecified),9,-2%,-4,4,-91,-92*
N#CC1=C(N)Oc2cc(O)c(Cl)cc2C1c1cccnc1 (stereo unspecified),60*,-9%,2,7,2,-15
COCCn1c(C)cc(C(=O)CSc2cc(C)c3ccccc3n2)c1C,2,2%,-8,-38*,5,7
COc1cc(CNCc2ccc(OC)cc2OC)cc(OC)c1,16,?,7,-12,-2,-7
CC(Cc1cccs1)NC(=S)Nc1ccc(F)cc1 (stereo unspecified),19,6%,-5,-44*,4,7
O=C(NC(c1ccc(Cl)cc1)c1cnccn1)C1CCN(CCOc2ccc(F)cc2)CC1 (stereo unspecified),/,/,/,/,-26,?
Cc1c2cnn(CC(=O)NC(C)C)c(=O)c2c(C)n1Cc1ccccc1Cl,2,0%,-2,-31*,-5,/
CCOc1ccccc1NC(=O)CN1Cc2ccccc2C1=O,-2,2%,0,6,-2,/
COC(=O)c1ccccc1NC(=O)CN1CCN(C(=O)c2ccco2)CC1,3,-2%,1,-6,2,14
Cc1ccc(S(=O)(=O)N(C)C)cc1NC(=O)COC(=O)CNC(=O)C12CC3CC(CC(C3)C1)C2,0,-5%,-1,-15,4,15
O=C(NCCCN1CCOCC1)c1cc(-c2ccc(Cl)s2)nc2ccccc12,7,2%,-13,-1,-4,-25
COc1cccc(C(=O)Nc2cc3c(cc2C(=O)c2ccc(C)cc2)OCCO3)c1,0,0%,-1,4,-5,/
Cc1nc2ccc([N+](=O)[O-])cc2c(=O)n1Cc1cccc(F)c1,4,5%,-6,2,-1,6
Cc1ccc(C2CCN(C(=O)Nc3ccccc3)C2)cc1 (stereo unspecified),2,2%,-7,-1,3,-8
COc1cc([N+](=O)[O-])cc(/C=N/NC(=O)CSc2nnc(-c3ccccc3)n2C)c1O,0,-1%,4,-16,-5,-52*
COc1ccccc1OCCNC(=O)c1cccc(S(=O)(=O)N2CCN(C)CC2)c1,1,-9%,5,6,-12,-11
COc1ccc(C(=O)C2CCCN(Cc3sc(N4CCCC4)nc3Cl)C2)c(OC)c1 (stereo unspecified),7,0%,-3,-41*,-20,-65*
CCOC(=O)CSc1nnc(CNc2ccc(Cl)cc2)n1-c1ccccc1,7,/,0,-52*,-4,-11
CCNC(=S)Nc1ccc(Cl)cc1,5,7%,-6,10,8,1
CC(Sc1nc2ncc(Cl)cc2[nH]1)C(=O)Nc1ccccc1[N+](=O)[O-] (stereo unspecified),/,/,/,/,-6,-5
CCN(CC)C(=S)SCC(=O)Nc1ncc2c(n1)CCCC2=O,0,3%,0,-33*,-5,-4

# Source: PubChem BioAssay
